The values below come from PubChem BioAssay (NCI).

Experiment [1] is described as follows: NCI Yeast Anticancer Drug Screen. Data for the rad50 strain (AID 155).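 Also: 0% = growth of vehicle-only cultures of the same strain.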 As to conditions: S. cerevisiae rad50 strain growth inhibition, stronger effect = higher value; at 50.0 µM unless noted. An outline of the steps: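 Relative growth inhibition (compound vs vehicle) was measured in yeast with a defined repair-gene alteration.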
Experiment [2] is described as follows: NCI Yeast Anticancer Drug Screen. Data for the mec2-1 strain (AID 157). The note with it: S. cerevisiae mec2-1 strain, stronger effect = higher value; at 50.0 µM unless noted. An outline of the steps:
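Growth inhibition is read against vehicle-treated controls after compound exposure of the mec2-1 yeast strain, which is defective in DNA damage repair or cell cycle control.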

The nature of experiment [3]: NCI Yeast Anticancer Drug Screen. Data for the sgs1 mgt1 strain (AID 161).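 Also: 0% = growth of cultures given vehicle only.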 As to conditions: S. cerevisiae sgs1 mgt1 strain, stronger effect = higher value; at 50.0 µM unless noted. In short, it runs like this: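 Compounds are added to genetically altered yeast, and growth is compared with cultures given vehicle alone to give percent inhibition.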
A short description of experiment [4]: NCI Yeast Anticancer Drug Screen. Data for the cln2 rad14 strain (AID 165).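 Also: 0% = growth equal to vehicle treated cultures.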 As to conditions: S. cerevisiae cln2 rad14 strain, stronger effect = higher value; at 50.0 µM unless noted. In short, it runs like this:
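Growth inhibition, relative to vehicle-treated controls, is the read-out. The test organism is a yeast strain with defined genetic alterations, cln2 rad14.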

Experiment [5] is described as follows: NCI Yeast Anticancer Drug Screen. Data for the bub3 strain (AID 167). The note with it: S. cerevisiae bub3 mutant strain, stronger effect = higher value; at 50.0 µM unless noted. In short, it runs like this:
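Screening used yeast with an engineered genetic alteration affecting cell cycle control. Compound-exposed cultures were compared with vehicle cultures, and reduced growth was taken as inhibition.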

A short description of experiment [6]: NCI Yeast Anticancer Drug Screen. Data for the mlh1 rad18 strain (AID 175). As to conditions: S. cerevisiae mlh1 rad18 strain growth inhibition, stronger effect = higher value; at 50.0 µM unless noted. An outline of the steps: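 Cells of a genetically altered yeast strain, deficient in DNA damage repair, were treated with compound. Their growth was then compared with that of vehicle-treated cultures to give inhibition.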

“And” between values parts separate entries of the source, which are not always exact repeats. Equal entries are not always repeated. This is part of a sample that, as a whole, favours compounds with a hit. Of some 79,000 tested, about 15% had one in any assay. Unmarked numbers belong to inactive results. The source made the active and inactive calls. Rule as the data show it: active = growth inhibition above about 70%; inactive = the rest.

For the molecule `O=C1NCCN1/N=C/c1ccc([N+](=O)[O-])o1`, the growth inhibition in experiment [1] was 26.4%; in experiment [2], 9.35%; in experiment [3], 37.5%; in experiment [4], -29.9%; in experiment [5] it was 14.4%; in experiment [6], 25.9%.
Take `Cn1cnc([N+](=O)[O-])c1Sc1ncn[nH]1`: the growth inhibition in experiment [1] is -3.45% and 6%; in experiment [2] it was 3.3% and -1.85%; in experiment [3] it was 8.45% and 2.6%; in experiment [4], 0.35% and 24.6%; in experiment [5], 4% and 21.8%; in experiment [6], -54.3% and 0.9%.
Consider `Nc1ncnc(N)c1NC(=O)c1cccnc1`, for which the growth inhibition was 8.7% in experiment [1]; -6% in experiment [2]; 7.65% in experiment [3]; -40% in experiment [4]; -2.05% in experiment [5]; 5.5% in experiment [6].
`COc1cc(C(C)=O)ccc1OCOc1ccc(C(C)=O)cc1OC`: the growth inhibition in experiment [1] is -4.65%; in experiment [2], -23.6%; in experiment [3], -3.7%; in experiment [4], -43%; in experiment [5], 5.95%; in experiment [6], -5.55%.
Regarding `Cc1ccc(S(=O)(=O)Nc2ccccc2-c2nc3ccc(C)cc3c(=O)o2)cc1`, the growth inhibition in experiment [1] is -5.35%; in experiment [2], -24.7%; in experiment [3], -7.8%; in experiment [4], 2.9%; in experiment [5], -7.55%; in experiment [6], -13.7%.
With `O=C1OC(C2OC(=O)C(=O)C2C2CCCCCCC2=O)C(C2CCCCCCC2=O)C1=O` (stereo not given), the growth inhibition was 45.5% in experiment [1]; 9.15% in experiment [2]; 29.4% in experiment [3]; 32.9% in experiment [4]; 39.2% in experiment [5]; 26.4% in experiment [6].
As to `OCCN(CCO)c1ncnc2c1sc(=S)n2-c1ccccc1`, the growth inhibition was -0.05% in experiment [1]; -32.3% in experiment [2]; 1.15% in experiment [3]; 7.9% in experiment [4]; -5.65% in experiment [5]; 7.5% in experiment [6].
With `COc1ccc(C)cc1Sc1ccc([N+](=O)[O-])cc1C`, the growth inhibition in experiment [1] was 0.65%; in experiment [2], -17.9%; in experiment [3] it was -8.35%; in experiment [4], -19.2%; in experiment [5], 8.95%; in experiment [6], -19.2%.
For the molecule `c1ccc(OC2=NC3=S(S2)SC(Oc2ccccc2)=N3)cc1`, the growth inhibition is 43.2% in experiment [1]; -4.15% in experiment [2]; 56.7% in experiment [3]; 10.6% in experiment [4]; 12.5% in experiment [5]; -3.35% in experiment [6].
Take `O=C(NCCNC(=O)C(Br)(Br)Br)C(Br)(Br)Br`: the growth inhibition in experiment [1] was 82.3% (active); in experiment [2], 53.5%; in experiment [3], 58%; in experiment [4] it was 44.7%; in experiment [5], 69.5%; in experiment [6], 72.8% (active).
In the case of `C(#Cc1ccccc1)COc1ccccc1`, the growth inhibition in experiment [1] is 9.9%; in experiment [2] it was 11.9%; in experiment [3], -15.1%; in experiment [4] it was 1.5%; in experiment [5], 17.1%; in experiment [6], -5.25%.
For the molecule `Nc1nc(=O)[nH]c(=O)[nH]1`, the growth inhibition was -5% in experiment [1]; -0.4% in experiment [2]; -7.05% in experiment [3]; -28.9% in experiment [4]; -14.6% in experiment [5]; 16.9% in experiment [6].
Consider `CC(=O)c1ccc(NC(=O)C(=O)C(C(=O)c2ccc(Cl)c(Cl)c2)C2OC(=O)c3ccccc32)cc1` (stereo not given), for which the growth inhibition in experiment [1] is 44.6%; in experiment [2], 38.8%; in experiment [3], 13.7%; in experiment [4], 54.1%; in experiment [5], 60.3%; in experiment [6], 49.3%.
As for `C=C1C(=O)OC2/C=C(\C)C(O)CCC(C)(O)CC(OC(=O)/C(C)=C/C)C12` (stereo not given), the growth inhibition was 2.35% in experiment [1]; -5.45% in experiment [2]; -3.1% in experiment [3]; 17.4% in experiment [4]; 3.7% in experiment [5]; -1.9% in experiment [6].
Regarding `CN(C)C(C)(CO)CO`, the growth inhibition in experiment [1] is 17.4%; in experiment [2], -6.55%; in experiment [3], 0.65%; in experiment [4], 6.45%; in experiment [5], 9.2%; in experiment [6] it was 0.55%.
With `Cn1c2c(c3ccccc31)CCN(CCCCN1CCN(c3ccccc3)CC1)C2=O`, the growth inhibition in experiment [1] was 3.8%; in experiment [2], -17.5%; in experiment [3], -36%; in experiment [4], 3.55%; in experiment [5], -11.2%; in experiment [6], -7.35%.
With `CCOC(=O)C(CCc1ccccc1)C(C)=O` (stereo not given), the growth inhibition was -0.75% in experiment [1]; -7.95% in experiment [2]; -0.25% in experiment [3]; 40.5% in experiment [4]; 2.45% in experiment [5]; -11.8% in experiment [6].
`CC(=O)Nc1c(C)cc([N+](=O)[O-])c2ccccc12`: the growth inhibition in experiment [1] was -0.7%; in experiment [2], -2.45%; in experiment [3] it was -14.9%; in experiment [4], -9.45%; in experiment [5], 8.05%; in experiment [6] it was -13.3%.
For `Nc1c(Br)cc(Br)cc1C(=O)O`, the growth inhibition in experiment [1] was 23.9%; in experiment [2], -14.1%; in experiment [3], 42.2%; in experiment [4] it was 17.1%; in experiment [5], -6.95%; in experiment [6], 5.7%.
`O=C(O)c1cc([N+](=O)[O-])cc2c(=O)c3cnccc3[nH]c12`: the growth inhibition in experiment [1] is -23.6%; in experiment [2] it was -0.35%; in experiment [3], -1.95%; in experiment [4], -25.6%; in experiment [5] it was -8.5%; in experiment [6], -9.7%.
